Reference: PubChem BioAssay (NCATS)
Inconclusive results are not listed. Calls of active or inactive are those of the source. Unless noted, calls come from the whole dose curve; as a rule, active = well fitted curve in the direction sought with a large enough effect; inconclusive = small, poorly fitted or top-dose-only effect, or another doubt; inactive = no such curve, though single readings can be large; an effect the other way counts as inactive or inconclusive.

What was measured:
[1] = target: Estrogen receptor (Homo sapiens) (UniProt P03372); test: qHTS assay for small molecule agonists of estrogen receptor alpha signaling (AID 588514; calls by dose curve;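 note: 0% = vehicle only and 100% = reference agonist; nearly all actives have a fitted effect of over 70% in size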)
Outline: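 EC50 and efficacy came from Hill fits of beta-lactamase reporter signal (CCF4 dye, 2 h at room temperature) scaled between DMSO and 20 nM 17-beta-estradiol. Agonist mode: HEK293 ER-alpha-UAS-bla cells in charcoal/dextran-stripped serum medium, 18 h compound exposure at 37 C.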

[2] = target: Glucocorticoid receptor (Homo sapiens) (UniProt P04150); test: qHTS assay for small molecule agonists of glucocorticoid receptor signaling (AID 588532; active = well fitted curve in the direction sought with a large enough effect in the signal ratio, with a control signal flat; the % refers to the signal ratio;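 note: 100% = dexamethasone at 0.1 µM and 0% = DMSO only wells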); conditions: HeLa MMTV-bla, beta-lactamase ratio, agonist, 18 h; stronger effect = higher value; percent of dexamethasone control, DMSO zero
Outline: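 Titration series, up to 92 uM, applied to GRE-bla HeLa cells for 18 h at 37 C. Detection by CCF4 FRET substrate after 2 h at RT.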

[3] = target: Vitamin D3 receptor (Homo sapiens) (UniProt P11473); test: qHTS assay for small molecule antagonists of vitamin D receptor signaling (AID 588541; calls by dose curve;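 note: receptor activated by calcitriol during compound treatment; series mostly up to about 77 µM; % is set by controls: 0 for no effect and ±100 for the full control effect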)
Outline: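 VDR-UAS-bla HEK293T cells (2000/well, 2% charcoal-stripped FBS) were treated with titrated compounds plus 1-alpha,25-dihydroxyvitamin D3 (50 nM or 3 nM final) for 16 h at 37 C. CCF4 beta-lactamase fluorescence was read; Hill fits gave IC50.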

[4] = target: Vitamin D3 receptor (Homo sapiens) (UniProt P11473); test: qHTS assay for small molecule agonists of vitamin D receptor signaling (AID 588543; calls by dose curve;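 note: 0% = DMSO basal and 100% = reference agonist control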)
Outline: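 GeneBLAzer VDR-UAS-bla HEK293T cells in 2% charcoal-stripped FBS medium were dosed with compound titrations for 16 h at 37 °C; CCF4 β-lactamase readout (405 nm ex, 460/530 nm em). EC50 and efficacy from Hill fits, normalized to 50 nM calcitriol (100%) and DMSO (0%).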

[5] = qHTS assay for small molecule agonists of retinoid X receptor alpha signaling (AID 588544; calls by dose curve;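 for activation: 0% = DMSO basal wells and 100% = reference agonist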); conditions: HEK293T RXRa-UAS-bla, beta-lactamase reporter, 18 h; 530 nm emission
[6] = target: Retinoic acid receptor RXR-alpha (Homo sapiens) (UniProt P19793); test: as above
[7] = target: Thyroid hormone receptor beta (Homo sapiens) (UniProt P10828); test: qHTS assay for small molecule agonists of thyroid hormone receptor beta signaling (AID 588545; calls by dose curve)
Outline: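 HEK 293 TR-UAS-bla; agonist mode; 18 hrs, 37 C; CCF4, ex 405/em 460 and 530 nm; norm. T3 10 nM = 100%, DMSO = 0%; Hill fit → EC50, efficacy.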

[8] = qHTS assay for small molecule antagonists of retinoid X receptor alpha signaling (AID 588546; active = well fitted inhibition curve with a large enough effect in the signal ratio, with a control signal flat, not every such curve was filed as active; the % refers to the signal ratio;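 note: cells stimulated with 9-cis-retinoic acid as agonist; % is set by controls: 0 for no effect and ±100 for the full control effect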); conditions: HEK293T RXRa-UAS-bla, beta-lactamase ratio, antagonist mode; measured here: W530 green channel, cytotoxicity proxy
Outline: (§1)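 Beta-lactamase reporter inhibition, read as CCF4 fluorescence ratio (ex 405, em 460/530 nm) after 2 h at RT. HEK293T UAS-bla cells, 2500/well, were stimulated with 9-cis-RA at 500 or 100 nM final alongside test compound for 18 h at 37 C.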

[9] = target: Retinoic acid receptor RXR-alpha (Homo sapiens) (UniProt P19793); test: as above; conditions: HEK293T RXRa-UAS-bla, beta-lactamase ratio, antagonist mode
Outline: as §1

[10] = qHTS assay for small molecule activators of the p53 signaling pathway (AID 651743; active = well fitted activation curve with a large enough effect in the signal ratio, not every such curve was filed as active; the % refers to the signal ratio; note: series mostly up to about 92 µM; % of control where 0% means no effect); conditions: HCT-116 p53RE-bla, beta-lactamase FRET ratio, 16 h; activation: stronger effect = higher value
Outline: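 Agonist-mode quantitative HTS in HCT-116 cells carrying a p53-response-element beta-lactamase reporter; 16 h compound treatment at 37 C, then FRET substrate loading for 2 h at room temperature and fluorescence read.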

[11] = qHTS assay for environmental chemicals that activate the Aryl hydrocarbon Receptor (AhR) signaling pathway (AID 651777); conditions: 1A2-DRE human hepatoma cells, luciferase, 24 h; activation: stronger effect = higher value; note: % of control where 0% means no effect; nearly all actives have a fitted effect of over 15% in size
Outline: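 Human hepatoma 1A2-DRE cells, stably carrying a dioxin response element and CYP1A2 promoter driving luciferase, were exposed to compounds for 24 hr at 37 C and 5% CO2. Luciferase signal was then read after 30 min One-Glo at room temperature.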

[12] = target: Peroxisome proliferator-activated receptor alpha (Homo sapiens) (UniProt Q07869); test: qHTS assay for small molecule agonists of the peroxisome proliferator-activated receptor alpha (PPARalpha) signaling pathway (AID 651778); conditions: PathHunter PPARalpha complementation, chemiluminescence, 6 h; max response: stronger effect = higher value; note: % of control where 0% means no effect
Outline: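 Cells plated at 2,000/well and held overnight at 37 C, 5% CO2, then compound added by pin tool for 6 hr; after PathHunter detection reagent and 60 min at room temperature, chemiluminescence from enzyme complementation was read.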

[13] = qHTS assay for small molecule agonists of the antioxidant response element (ARE) signaling pathway measured by Nrf2-dependant transcriptional activity - cell viability counter screen (AID 720653; active = well fitted curve in the direction sought with a large enough effect in the repeat runs; an effect the other way counts as inactive or inconclusive; note: % is set by controls: 0 for no effect and ±100 for the full control effect); conditions: ARE-bla HepG2 viability, CellTiter-Glo ATP luminescence, 16 h; max response: stronger effect = lower value
Outline: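 ARE-bla HepG2 cells (2,000/well) rested 5 hrs at 37C/5% CO2, then exposed to compounds in DMSO for 16 hrs. Viability was read in the same wells as intracellular ATP by luminescence, 30 min at room temperature after reagent addition.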

[14] = qHTS assay for cell viability of HEK293 cells (AID 743288); conditions: ATP luminescence (CellTiter-Glo), 18 h; max response: stronger effect = lower value; note: % is set by controls: 0 for no effect and ±100 for the full control effect; nearly all actives have a fitted effect of over 50% in size
Outline: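 After 18 h compound exposure at 37 C, parental HEK293 cells (2,000/well) are lysed with CellTiter-Glo and luminescence is read following 30 min at room temperature.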

[15] = qHTS assay for cell viability of the p53RE-bla HCT-116 cell line (AID 743292); note: % is set by controls: 0 for no effect and ±100 for the full control effect; nearly all actives have a fitted effect of over 55% in size
Outline: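 CellSensor p53RE-bla HCT-116 cells, 4,000/well, preincubated 5 h at 37 C, then exposed to compounds in DMSO for 16 h at 37 C. Viability read as CellTiter-Glo luminescence (intracellular ATP) after 30 min at room temperature.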

[16] = NCATS anti-infectives library activity on HEK293 viability as a counter-qHTS vs the C. elegans viability qHTS (AID 1745854); note: % is set by controls: 0 for no effect and ±100 for the full control effect
Outline: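 Cytotoxicity counter-screen to a worm viability qHTS: CellTiter-Glo luminescence read 10 min after reagent addition. Compounds (final up to 41.7 uM, a 1:5 dilution series) incubated 24 hr at 37C with 1,500 HEK293 cells per well; digitonin control.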

[17] = NCATS anti-infectives library activity on the primary C. elegans qHTS viability assay (AID 1745855; calls by dose curve; note: potency is the fitted concentration of half-maximal effect)
Outline: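 GFP read-out by 488 nm laser cytometry at day 0, 3 and 7, gated on object perimeter, area and peak intensity, scored viability of PE254-GFP-FLuc worms exposed to compound in S medium with bacterial capsules at 21 °C.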

[18] = target: Nuclear receptor subfamily 1 group I member 2 (Rattus norvegicus) (UniProt Q9R1A7); test: qHTS assay for small molecule activators of the rat pregnane X receptor (rPXR) signaling pathway (AID 651751; call rule not given here; note: 0% is about no effect); conditions: rPXR reporter cells, luciferase (One-Glo), 24 h
[19] = qHTS assay for small molecule activators of the human pregnane X receptor (PXR) signaling pathway (AID 720659; call rule not given here; note: 0% is about no effect)
[20] = target: Glutathione peroxidase 1 (Homo sapiens) (UniProt P07203); test: Primary qHTS Assay for Inhibitors of Recombinant Selenoprotein Glutathione Peroxidase 1 (GPX1) (AID 1845191); note: % is set by controls: 0 for no effect and ±100 for the full control effect; nearly all actives have a fitted effect of over 65% in size
Outline: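 GPX1 10 nM, GR 100 nM, GSH 1 mM, NADPH 0.5 mM, CHP 0.5 mM (final). 30-min cpd preincubation, RT. Ex340/Em450 read t=0, t=15 min.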

Vitamin D3 receptor (Homo sapiens), sequence (P11473 whole entry, looked up): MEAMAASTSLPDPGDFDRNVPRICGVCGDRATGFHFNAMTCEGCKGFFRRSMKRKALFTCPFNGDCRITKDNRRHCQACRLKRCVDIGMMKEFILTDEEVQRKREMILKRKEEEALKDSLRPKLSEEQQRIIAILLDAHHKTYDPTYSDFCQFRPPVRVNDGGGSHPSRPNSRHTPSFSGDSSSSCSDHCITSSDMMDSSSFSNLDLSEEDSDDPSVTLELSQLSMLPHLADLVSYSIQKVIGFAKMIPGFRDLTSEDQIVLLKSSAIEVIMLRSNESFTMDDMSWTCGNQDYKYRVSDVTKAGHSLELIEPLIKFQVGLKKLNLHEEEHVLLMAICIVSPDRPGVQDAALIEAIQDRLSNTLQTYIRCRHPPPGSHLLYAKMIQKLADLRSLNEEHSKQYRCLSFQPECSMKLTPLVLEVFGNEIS
Retinoic acid receptor RXR-alpha (Homo sapiens), sequence (P19793 whole entry, looked up): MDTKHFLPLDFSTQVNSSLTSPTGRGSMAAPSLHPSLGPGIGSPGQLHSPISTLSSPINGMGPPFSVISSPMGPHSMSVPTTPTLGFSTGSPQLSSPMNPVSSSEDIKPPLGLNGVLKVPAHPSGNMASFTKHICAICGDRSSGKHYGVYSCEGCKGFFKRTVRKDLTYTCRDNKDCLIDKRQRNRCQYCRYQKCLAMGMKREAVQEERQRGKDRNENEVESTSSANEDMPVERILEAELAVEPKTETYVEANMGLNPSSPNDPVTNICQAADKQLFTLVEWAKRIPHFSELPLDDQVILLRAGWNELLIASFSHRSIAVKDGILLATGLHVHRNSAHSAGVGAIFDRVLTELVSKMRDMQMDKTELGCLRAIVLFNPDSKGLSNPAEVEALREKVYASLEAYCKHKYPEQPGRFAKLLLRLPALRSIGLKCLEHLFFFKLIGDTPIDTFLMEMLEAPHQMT
Glutathione peroxidase 1 (Homo sapiens), sequence (P07203 whole entry, looked up): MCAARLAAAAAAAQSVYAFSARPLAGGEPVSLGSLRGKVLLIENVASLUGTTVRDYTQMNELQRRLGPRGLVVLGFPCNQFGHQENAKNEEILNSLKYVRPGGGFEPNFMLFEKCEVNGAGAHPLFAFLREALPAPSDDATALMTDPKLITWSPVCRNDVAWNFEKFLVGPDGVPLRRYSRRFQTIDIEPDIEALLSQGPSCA
Nuclear receptor subfamily 1 group I member 2 (Rattus norvegicus), sequence (Q9R1A7 whole entry, looked up): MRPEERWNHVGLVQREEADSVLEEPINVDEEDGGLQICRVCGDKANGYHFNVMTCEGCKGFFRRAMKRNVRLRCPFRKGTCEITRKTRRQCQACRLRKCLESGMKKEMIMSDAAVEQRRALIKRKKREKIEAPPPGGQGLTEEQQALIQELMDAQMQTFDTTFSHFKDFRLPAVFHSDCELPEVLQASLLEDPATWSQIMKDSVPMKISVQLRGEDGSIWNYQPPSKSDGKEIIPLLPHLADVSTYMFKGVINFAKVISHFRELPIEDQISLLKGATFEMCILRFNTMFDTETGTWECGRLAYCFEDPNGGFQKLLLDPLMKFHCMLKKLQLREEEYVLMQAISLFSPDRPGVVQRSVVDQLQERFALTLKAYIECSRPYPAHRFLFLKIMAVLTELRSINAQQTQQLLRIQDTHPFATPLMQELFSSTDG
Glucocorticoid receptor (Homo sapiens), sequence (P04150 whole entry, looked up): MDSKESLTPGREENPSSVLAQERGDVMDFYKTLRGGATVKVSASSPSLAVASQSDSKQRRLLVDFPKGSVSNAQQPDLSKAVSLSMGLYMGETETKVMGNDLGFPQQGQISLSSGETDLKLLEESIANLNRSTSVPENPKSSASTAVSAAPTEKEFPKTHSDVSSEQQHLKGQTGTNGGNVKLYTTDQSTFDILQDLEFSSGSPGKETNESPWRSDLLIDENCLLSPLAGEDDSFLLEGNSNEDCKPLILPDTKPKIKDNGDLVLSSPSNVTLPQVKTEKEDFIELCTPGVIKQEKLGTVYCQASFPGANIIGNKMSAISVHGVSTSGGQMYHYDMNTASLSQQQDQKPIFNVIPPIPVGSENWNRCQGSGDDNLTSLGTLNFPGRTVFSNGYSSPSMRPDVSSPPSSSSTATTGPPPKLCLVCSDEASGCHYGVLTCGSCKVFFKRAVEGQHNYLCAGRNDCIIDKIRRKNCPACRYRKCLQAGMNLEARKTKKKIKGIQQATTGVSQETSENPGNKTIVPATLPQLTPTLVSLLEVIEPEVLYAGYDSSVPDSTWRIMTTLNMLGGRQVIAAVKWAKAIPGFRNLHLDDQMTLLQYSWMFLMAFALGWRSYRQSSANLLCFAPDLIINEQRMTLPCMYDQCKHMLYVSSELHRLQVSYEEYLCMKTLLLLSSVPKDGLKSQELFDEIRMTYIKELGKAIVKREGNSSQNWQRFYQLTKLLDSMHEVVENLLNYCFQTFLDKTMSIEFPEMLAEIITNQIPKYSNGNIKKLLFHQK
Estrogen receptor (Homo sapiens), sequence (P03372 whole entry, looked up): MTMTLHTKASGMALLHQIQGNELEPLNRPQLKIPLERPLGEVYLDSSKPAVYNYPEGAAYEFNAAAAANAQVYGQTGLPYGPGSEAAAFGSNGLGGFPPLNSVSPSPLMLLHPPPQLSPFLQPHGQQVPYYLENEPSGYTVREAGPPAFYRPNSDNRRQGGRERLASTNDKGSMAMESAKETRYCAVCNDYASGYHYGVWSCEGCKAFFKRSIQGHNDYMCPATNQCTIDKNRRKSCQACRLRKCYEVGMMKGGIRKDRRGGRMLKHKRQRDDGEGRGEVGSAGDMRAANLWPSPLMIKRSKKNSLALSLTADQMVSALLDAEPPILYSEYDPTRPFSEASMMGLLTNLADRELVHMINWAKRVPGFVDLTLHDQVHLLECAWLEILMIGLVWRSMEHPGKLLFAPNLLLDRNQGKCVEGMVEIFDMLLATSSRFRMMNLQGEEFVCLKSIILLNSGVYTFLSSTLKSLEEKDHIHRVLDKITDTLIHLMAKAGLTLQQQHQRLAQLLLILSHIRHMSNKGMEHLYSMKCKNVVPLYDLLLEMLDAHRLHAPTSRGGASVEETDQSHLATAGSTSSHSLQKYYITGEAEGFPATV
Peroxisome proliferator-activated receptor alpha (Homo sapiens), sequence (Q07869 whole entry, looked up): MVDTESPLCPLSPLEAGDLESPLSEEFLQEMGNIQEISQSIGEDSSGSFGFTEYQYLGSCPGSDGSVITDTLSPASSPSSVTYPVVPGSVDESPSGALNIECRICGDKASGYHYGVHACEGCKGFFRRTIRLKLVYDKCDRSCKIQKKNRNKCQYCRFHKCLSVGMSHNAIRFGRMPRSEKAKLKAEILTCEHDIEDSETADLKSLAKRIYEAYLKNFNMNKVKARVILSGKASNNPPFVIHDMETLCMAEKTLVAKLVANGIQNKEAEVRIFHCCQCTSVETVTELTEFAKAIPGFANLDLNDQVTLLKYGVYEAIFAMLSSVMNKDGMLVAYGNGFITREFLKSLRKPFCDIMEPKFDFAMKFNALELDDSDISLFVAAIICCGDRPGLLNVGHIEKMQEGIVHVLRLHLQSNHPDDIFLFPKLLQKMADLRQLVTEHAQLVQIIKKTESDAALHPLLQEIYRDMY
Thyroid hormone receptor beta (Homo sapiens), sequence (P10828 whole entry, looked up): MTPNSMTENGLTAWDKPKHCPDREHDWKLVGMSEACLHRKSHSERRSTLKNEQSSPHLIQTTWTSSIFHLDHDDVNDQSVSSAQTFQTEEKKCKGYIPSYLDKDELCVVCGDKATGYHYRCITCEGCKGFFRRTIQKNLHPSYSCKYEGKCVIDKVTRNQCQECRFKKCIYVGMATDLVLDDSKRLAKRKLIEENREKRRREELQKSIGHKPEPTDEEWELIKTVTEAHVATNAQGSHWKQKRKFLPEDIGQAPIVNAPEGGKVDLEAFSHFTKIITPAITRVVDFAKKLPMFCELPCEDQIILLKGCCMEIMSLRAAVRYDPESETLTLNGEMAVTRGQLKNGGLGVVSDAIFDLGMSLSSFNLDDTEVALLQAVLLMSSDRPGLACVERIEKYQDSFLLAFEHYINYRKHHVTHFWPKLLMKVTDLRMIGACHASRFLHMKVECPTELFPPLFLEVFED

O=C(O[C@@H]1Cc2c(O)cc(O)cc2O[C@@H]1c1cc(O)c(O)c(O)c1)c1cc(O)c(O)c(O)c1
-13.5%: max response [8]
inactive: Potency [1] | activation [2] 4.83% | outcome [3] | outcome [4] | outcome [6] | outcome [7] | max response [9] -1.14% | activation [10] -1.73% | activation [11] -3.33% | max response [12] -1.73% | max response [13] -12.8% | max response [14] -1.55% | Potency [15] | Potency [16] | max response [18] -1.38% | outcome [19]
-0.202%: max response [5]
active: Potency [17] 0.163 µM

CC(C)C[C@H](NC(=O)[C@H]1O[C@@H]1C(=O)O)C(=O)NCCCCN=C(N)N
inactive: Potency [16] | Potency [20]

CC(=O)N[C@@H](CC(=O)O)C(=O)N[C@@H](CCC(=O)O)C(=O)N[C@H](C(=O)N[C@H](C=O)CC(=O)O)C(C)C
inactive: Potency [16]

CCNC(=O)c1cc2c(-c3cc(C(C)(C)O)ccc3Oc3c(C)cc(F)cc3C)cn(C)c(=O)c2[nH]1
inactive: Potency [16]

COC(=O)N[C@H](C(=O)N1CCC[C@H]1C(=O)Nc1ccc([C@@H]2CC[C@@H](c3ccc(NC(=O)[C@@H]4CCCN4C(=O)[C@@H](NC(=O)OC)C(C)C)cc3)N2c2ccc(C(C)(C)C)cc2)cc1)C(C)C
inactive: Potency [16] | Potency [20]
